Bioassay records: PubChem BioAssay, National Center for Advancing Translational Sciences (NCATS)
Pf Dd2 growth – qHTS Primary assay for Inhibitors of Plasmodium falciparum Dd2 growth in vitro. P. falciparum Dd2 growth, SYBR Green, 72 h. Potency, µM (doses to about 28.9 µM), for inactives: at the highest dose activity, negative = inhibition, hits mostly inhibitors. hit rate 4.3% among 120,000; active = well fitted inhibition curve with a large enough effect;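 also: plate controls were DMSO vehicle for no effect and reference drug for full effect; nearly all actives have a fitted effect of over 65% in size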
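Readout: SYBR Green fluorescence, 485 nm excitation, 535 nm emission, after ~16 h lysis at 37C. Before that, Dd2-infected red cells (2.5% hematocrit) grew 72 h with compound, 29 uM top final concentration.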
* hit, by the source's call; i = inactive; [ ] = remark or other dose. Only a selection was taken, and hits are over-represented in it overall. Potency is read from the fitted curve at half-maximal effect.

SMILES	Pf Dd2 growth
O=C1NCCOCCN(S(=O)(=O)c2cccc3cccnc23)[C@@H]2CCCC[C@H]12	-13%
CCOc1ccc(C(=O)NCCSc2c(C)[nH]c3ccccc23)cc1OCC	-28%
COc1ccc(-c2cc3ccc(O)c(CN4CCCC4)c3oc2=O)cc1OC	4µM*
COc1ccc(-c2cc(C(=O)NCC(C)C)c3c(C)nn(-c4ccccc4)c3n2)cc1	-13%
Cc1nc2c(c(-c3ccc(Cl)cc3)n1)CCN(C(=O)C(C)(C)C)CC2	i
COc1ccc(-c2nc3c(c(SC)n2)Cc2c(CO)cnc(C)c2O3)cc1	-9%
CCCc1cnc2c(c1SCC(=O)Nc1ccccc1OCC)c(=O)n(C)c(=O)n2C	2%
CC(=O)c1ccc(N2CCN(C(=O)c3ccc(Cn4c(=O)[nH]c5ccccc5c4=O)cc3)CC2)cc1	7.9µM*
C[S+](=O)([O-])N1Cc2ccccc2CC2(CCN(CC3CCNC3)CC2)C1 (configuration not stated)	16%
Cn1cnc([S+](=O)([O-])N2CCC(c3nnc4n3C(C(=O)O)CC4)CC2)c1 (configuration not stated)	24%
COc1ccc(Cl)cc1C(=O)NC1CCN(c2cc(-c3ccc(F)cc3)[nH]n2)C1 (configuration not stated)	-12%
COc1ccc(Nc2ncc3c(n2)CCN(Cc2ccc(Br)s2)C3)c(OC)c1	10µM*
COc1ccc(Cl)cc1NC(=O)N1CC(=O)Nc2sc3c(c2C1c1ccccc1)CCCC3 (configuration not stated)	11µM*
COc1ccc(C(=O)N2CCC(Cc3nc(-c4ccc(F)cc4)no3)CC2)c(OC)n1	-23%
CCC(C)NC(=O)C(C)N1C(=O)COc2ccc(C(=O)COc3ccc(OC)cc3)cc21 (configuration not stated)	-28%
O=C(Nc1ccccc1F)N1CCC(N2C(=O)C3(CCCCC3)C2c2ccccc2)CC1 (configuration not stated)	i
COc1cccc(CN2CCc3c(cc(C(=O)NCc4ccccn4)n3C)C2)c1	0.89µM*
COCCNC(=O)CN1CCCc2nc(C3CC3)ncc2C1=O	19%
Cc1nc(N2CCCC2)c2c(C(=O)N3CCN(c4cc(Cl)ccc4C)CC3)c(C)oc2n1	13µM*
COc1ccc(-c2nc3c(c(=O)[nH]2)CCN(C(=O)CSc2ccccc2)C3)cc1	4.5µM*
CCOc1ccc(NC(=O)Cn2c(C)cc3nc4n(c(=O)c32)CCCCC4)cc1	-12%
COc1ccc(-c2cc(N3CCCN(C(=O)C4(c5ccc(OC)cc5)CC4)CC3)n[nH]2)cc1	-22%
CCCn1c(C)cnc1CCNS(=O)(=O)CCC	i
O=C1CC(c2ccccc2)N(C(=O)CNS(=O)(=O)c2ccc3c(c2)OCCO3)CCCCCN1 (configuration not stated)	i
O=C(NC1CCCC1)c1ccc(CSc2nc3cccnc3n2Cc2cccc(F)c2)cc1	-10%
SMILES	Pf Dd2 growth
COc1ccc(Cl)cc1NC(=O)c1cnc(SC)nc1-c1ccccc1	8%
COCCNC(=O)c1ccc(OC2CCN(Cc3cccc4c3OCO4)CC2)c(Cl)c1	7.1µM*
CCCNC(=O)O[C@@H]1CC[C@]2(C)[C@H](CC[C@@H](O)[C@H]2CC(=O)N2CCCCC2)[C@]1(C)CO	i
COc1ccc(C(=O)NC2CCN(c3cc(-c4ccc(Cl)cc4)[nH]n3)C2)cc1 (configuration not stated)	8.9µM*
CNC(=O)CC1CCOC2(CCN(C(=O)Nc3ccc4c(c3)OCCO4)CC2)C1 (configuration not stated)	i
O=C(CN1C(=O)C2(SCC(=O)N2c2cccc(Cl)c2)c2ccccc21)NC1CCCCC1 (configuration not stated)	13µM*
Cc1ccc(C)c(C(=O)NCCn2ccn3nc(-c4cc(C)ccc4C)cc3c2=O)c1	i
CCc1nc(-c2c3n(c(=O)n(CC(=O)NCCCc4ccccc4)c2=O)CCCC3)no1	17%
Cc1nn(-c2ccc(C(C)(C)C)cc2)c(C)c1[C@@H]1C=C[C@@H](NC(=O)CCC(=O)O)C1	-18%[44.1 µM]
COC(=O)c1cccc(NC(=S)N[C@@H]2C=C[C@@H](c3c(C)nn(-c4ccc(F)cc4)c3C)C2)c1	-20%
O[C@H]1[C@H](NCc2ccncc2)[C@H]2CO[C@H](O2)[C@@H]1N1CCN(c2ccccc2)CC1	i
CC(=O)N1Cc2ccccc2CC2(CCCN2CC2CCOCC2)C1 (configuration not stated)	-11%
O=C1CCCCC(CNC(=O)c2ccccc2)N1 (configuration not stated)	43%
CN(C)C[C@@H]1CN(C2CCOCC2)C[C@H]1NC(=O)c1cn(C)cn1	42%
COCCC(=O)N[C@@H]1CN(S(C)(=O)=O)C[C@H]1CN(C)C	49%
COc1ccccc1N1CCN(C(=O)[C@H]2O[C@H](CCN3CCN(c4ccccc4)CC3)CC[C@@H]2O)CC1	i
COc1ccc2c(c1)CN(Cc1ccccc1Cl)CC[C@H]1COC(=O)N21	11µM*
Cc1ccc(Cn2c3ccccc3c3cnn(CC(=O)Nc4cc(Cl)ccc4C)c(=O)c32)cc1	12%
COc1ccccc1OCCn1c(-c2ccc(Cl)cc2)nc2ccccc2c1=O	-10%
Cc1ncoc1C(=O)N1CC[C@H]2C(=O)NCCCCCCN(Cc3ccncc3)[C@@H]2C1	0%
O=C(O)CCn1ncc2cc(OCC3CCN(C(=O)Oc4ccccc4Cl)CC3)ccc21	i
O=C(c1cn[nH]c1-n1cnnn1)N1CCn2nc(Cc3ccccc3)cc2C1	-23%
O=C(CN1CC2CC(C1)[C@H]1CCCC(=O)N1C2)N1CCN(c2ccccc2F)CC1 (some centres not stated)	-25%
COC(=O)c1ccc(CN2C(=O)[C@@H]3C[C@@H](O)CN3C3(CN(C4CCN(C(C)=O)CC4)C3)C2=O)cc1	40%
Cc1cccc(C(=O)NCCC2CCN(C(=O)Nc3ccc(F)cc3)CC2)c1	-18%
SMILES	Pf Dd2 growth
CC(=O)N1CCOC[C@H](Oc2ccc(S(C)(=O)=O)cc2)C1	4%[44.1 µM]
O=C(c1cccs1)N1CCC2(CC1)NC(=O)N(Cc1ccc(F)cc1)C2=O	-6%
CCc1ccc(S(=O)(=O)c2c(C(=O)c3ccc(C)c(C)c3)cnc3ccccc23)cc1	4µM*
Cn1cnc(S(=O)(=O)N2CCC(Cc3nncn3CC3CC3)CC2)c1	1%
Cc1cccc(-c2nc(CCNC(=O)Cc3ccc(F)cc3)cs2)c1	i
COc1ccc(CCNC(=O)CC2CCOCC2)cc1OC	52%
CS(=O)(=O)c1ncc(Cl)c(C(=O)N(Cc2ccc(Cl)cc2)Cc2ccco2)n1	i[5.79 µM]
COc1ccc(Br)cc1[C@@H]1Nc2ccc(C(=O)O)cc2[C@@H]2C=CC[C@@H]21	8%
CC(C)C(=O)NCC(c1ccc2c(c1)OCO2)N1CCN(c2ccccc2)CC1 (configuration not stated)	7%
Cc1ccc(SCCN(C)c2cc(C3CC(O)C3)nc(N)n2)cc1 (configuration not stated)	5.6µM*
Cc1ccc(C2=CC(c3c(F)cccc3Cl)n3ncnc3N2)cc1C (configuration not stated)	3%
CC(C)COc1cc(=O)n2c(c1C(=O)N1CCN(c3ccccn3)CC1)CCCCC2	-6%
Cc1nonc1CN(C)C(=O)C1CCCN(C2CCN(C(=O)C3CC3)CC2)C1 (configuration not stated)	-13%
CC(=O)N1CCC(N2CCOC[C@H]2c2ncc(-c3cccnc3)[nH]2)CC1	29%[44.1 µM]
O=C1Nc2ccccc2CC12CCN(Cc1ccsc1)CC2	11µM*
CCS(=O)(=O)N1C[C@@H](COC)[C@H](C(=O)NC)C1	29%
O=C(CC[C@@H]1CNC(=O)[C@@H]2C[C@H](NC(=O)Nc3ccc(F)cc3F)CN12)NCc1ccccc1	-25%
c1ccc(Cc2nnc([C@H]3CCN(Cc4ccncc4)C3)o2)cc1	i
